Data reported in the supplement of paper PMC10849652.
Of roughly 7,900 targets only a part is listed; those with a hit were picked by preference. About 0.6% of all pairs of compound and target were hits. Values without a mark were called inactive.

How the values were obtained:
Experiment in all cases: log2 fold change, soluble protein after heating vs DMSO (PISA); higher = thermal stabilisation; K562 cells, 10 uM, 30 min; active = over 0.2 and 3.5 SD of the protein, either way, in both replicates (recomputed)
bafetinib = compound: Cc1ccc(NC(=O)c2ccc(CN3CC[C@H](N(C)C)C3)c(C(F)(F)F)c2)cc1Nc1nccc(-c2cncnc2)n1 [bafetinib]
In short: (§1)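 Soluble protein was quantified by TMTpro 16plex LC-MS/MS after channel sums were equalised. It was obtained as the supernatant after 21,000xg for 90 min from pooled aliquots of K562 cells (2×10^6 cells/mL, 10 μM compound, 30 min) heated for 3 min across 48°C-58°C and extracted in PBS with 0.5% NP-40 at 4°C. Thermal stability values are relative to control samples and come from duplicates. They are given as log2 fold changes.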

[1] = compound: Cc1cccc(CC(=O)N2CCc3c2ccc(-c2cn(C)c4ncnc(N)c24)c3F)n1
In short: as §1

nilotinib = compound: Cc1cn(-c2cc(NC(=O)c3ccc(C)c(Nc4nccc(-c5cccnc5)n4)c3)cc(C(F)(F)F)c2)cn1 [nilotinib]
In short: as §1

[2] = compound: Cc1nc(Nc2n[nH]c3c2CN(C(=O)N[C@H](CN(C)C)c2ccccc2)C3(C)C)c2sccc2n1
In short: as §1

dasatinib = compound: Cc1nc(Nc2ncc(C(=O)Nc3c(C)cccc3Cl)s2)cc(N2CCN(CCO)CC2)n1 [dasatinib]
In short: as §1

[3] = compound: Cc1ncc(-c2ccnc(Nc3ccc(S(C)(=O)=O)cc3)n2)n1C(C)C
In short: as §1

[4] = compound: Cn1cc(-c2ccc3c(c2)CCN3C(=O)Cc2cccc(C(F)(F)F)c2)c2c(N)ncnc21
In short: as §1

[5] = compound: Cn1cc(-c2ccc3nnc(C(F)(F)c4ccc5ncccc5c4)n3n2)cn1
In short: as §1

tipifarnib = compound: Cn1cncc1[C@@](N)(c1ccc(Cl)cc1)c1ccc2c(c1)c(-c1cccc(Cl)c1)cc(=O)n2C [tipifarnib]
In short: as §1

mubritinib = compound: FC(F)(F)c1ccc(/C=C/c2nc(COc3ccc(CCCCn4ccnn4)cc3)co2)cc1 [mubritinib]
In short: as §1

UniProt P43362, sequence (P43362 whole entry, looked up): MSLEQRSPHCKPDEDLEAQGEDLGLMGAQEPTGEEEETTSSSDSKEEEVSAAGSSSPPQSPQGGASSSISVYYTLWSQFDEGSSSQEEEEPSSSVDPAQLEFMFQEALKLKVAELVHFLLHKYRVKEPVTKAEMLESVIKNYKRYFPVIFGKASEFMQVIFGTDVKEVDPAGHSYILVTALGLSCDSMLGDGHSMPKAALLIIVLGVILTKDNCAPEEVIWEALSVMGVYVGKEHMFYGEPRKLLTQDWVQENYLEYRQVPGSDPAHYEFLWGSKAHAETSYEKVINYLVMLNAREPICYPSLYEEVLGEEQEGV
UniProt Q9UIQ6, sequence (Q9UIQ6 whole entry, looked up): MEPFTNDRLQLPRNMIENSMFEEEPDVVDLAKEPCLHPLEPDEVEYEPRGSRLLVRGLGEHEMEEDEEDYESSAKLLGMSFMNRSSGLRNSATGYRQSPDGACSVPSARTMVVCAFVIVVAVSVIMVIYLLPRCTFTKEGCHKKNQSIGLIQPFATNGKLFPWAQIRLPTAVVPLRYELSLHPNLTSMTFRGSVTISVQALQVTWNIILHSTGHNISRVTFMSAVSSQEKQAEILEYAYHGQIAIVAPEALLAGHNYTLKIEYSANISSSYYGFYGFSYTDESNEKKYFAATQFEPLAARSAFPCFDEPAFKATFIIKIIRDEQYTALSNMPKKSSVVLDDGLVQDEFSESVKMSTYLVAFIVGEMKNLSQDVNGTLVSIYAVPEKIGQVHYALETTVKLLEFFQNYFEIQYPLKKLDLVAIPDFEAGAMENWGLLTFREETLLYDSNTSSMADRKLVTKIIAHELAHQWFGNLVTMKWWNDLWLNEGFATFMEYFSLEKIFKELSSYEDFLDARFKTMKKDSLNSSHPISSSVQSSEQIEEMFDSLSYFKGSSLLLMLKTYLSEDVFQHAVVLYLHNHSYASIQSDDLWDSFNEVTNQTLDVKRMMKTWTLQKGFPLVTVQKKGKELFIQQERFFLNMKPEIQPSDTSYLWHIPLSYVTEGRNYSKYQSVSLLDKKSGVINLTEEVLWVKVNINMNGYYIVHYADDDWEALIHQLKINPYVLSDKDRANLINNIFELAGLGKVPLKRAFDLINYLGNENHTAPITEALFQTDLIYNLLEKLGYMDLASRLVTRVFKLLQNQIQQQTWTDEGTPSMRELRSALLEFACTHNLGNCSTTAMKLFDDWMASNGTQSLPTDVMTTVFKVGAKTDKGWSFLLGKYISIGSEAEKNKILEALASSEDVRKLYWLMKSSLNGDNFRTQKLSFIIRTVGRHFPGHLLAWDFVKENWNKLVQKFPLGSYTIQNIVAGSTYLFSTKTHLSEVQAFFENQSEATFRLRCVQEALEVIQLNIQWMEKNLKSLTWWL
UniProt P29966, sequence (P29966 whole entry, looked up): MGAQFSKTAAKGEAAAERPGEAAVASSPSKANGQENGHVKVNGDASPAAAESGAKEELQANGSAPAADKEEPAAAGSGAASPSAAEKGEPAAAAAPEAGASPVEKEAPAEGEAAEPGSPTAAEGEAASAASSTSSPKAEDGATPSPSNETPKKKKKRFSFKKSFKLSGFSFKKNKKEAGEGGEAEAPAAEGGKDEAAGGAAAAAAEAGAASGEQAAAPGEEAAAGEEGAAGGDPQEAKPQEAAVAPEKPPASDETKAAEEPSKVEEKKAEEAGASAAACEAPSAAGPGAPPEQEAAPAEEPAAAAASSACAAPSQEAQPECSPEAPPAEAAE
UniProt P32019, sequence (P32019 whole entry, looked up): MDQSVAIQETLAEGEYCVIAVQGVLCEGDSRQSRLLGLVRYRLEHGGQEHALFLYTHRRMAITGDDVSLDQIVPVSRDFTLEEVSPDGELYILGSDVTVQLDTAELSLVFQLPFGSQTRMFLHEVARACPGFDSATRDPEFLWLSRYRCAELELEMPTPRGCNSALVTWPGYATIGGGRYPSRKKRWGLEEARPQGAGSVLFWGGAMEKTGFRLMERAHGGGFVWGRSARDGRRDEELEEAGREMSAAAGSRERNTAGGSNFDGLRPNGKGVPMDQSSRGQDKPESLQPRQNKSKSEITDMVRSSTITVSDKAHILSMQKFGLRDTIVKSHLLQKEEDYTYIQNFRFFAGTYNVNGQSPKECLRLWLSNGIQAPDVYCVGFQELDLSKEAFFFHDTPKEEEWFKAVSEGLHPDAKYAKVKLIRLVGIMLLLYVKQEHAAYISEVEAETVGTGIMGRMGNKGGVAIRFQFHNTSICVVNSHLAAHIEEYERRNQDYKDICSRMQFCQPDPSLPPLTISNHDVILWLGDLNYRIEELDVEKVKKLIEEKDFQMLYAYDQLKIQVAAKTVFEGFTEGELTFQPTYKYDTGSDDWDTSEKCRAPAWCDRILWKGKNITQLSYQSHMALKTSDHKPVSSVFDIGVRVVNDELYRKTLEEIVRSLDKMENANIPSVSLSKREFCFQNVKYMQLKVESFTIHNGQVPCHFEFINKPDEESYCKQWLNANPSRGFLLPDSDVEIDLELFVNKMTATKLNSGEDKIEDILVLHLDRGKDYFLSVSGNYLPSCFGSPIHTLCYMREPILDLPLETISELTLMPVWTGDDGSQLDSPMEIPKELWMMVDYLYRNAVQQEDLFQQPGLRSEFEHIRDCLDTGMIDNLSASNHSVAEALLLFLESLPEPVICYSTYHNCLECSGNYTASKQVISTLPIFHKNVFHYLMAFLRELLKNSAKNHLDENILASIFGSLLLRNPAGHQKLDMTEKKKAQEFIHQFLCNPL
UniProt Q8IYU8, sequence (Q8IYU8 whole entry, looked up): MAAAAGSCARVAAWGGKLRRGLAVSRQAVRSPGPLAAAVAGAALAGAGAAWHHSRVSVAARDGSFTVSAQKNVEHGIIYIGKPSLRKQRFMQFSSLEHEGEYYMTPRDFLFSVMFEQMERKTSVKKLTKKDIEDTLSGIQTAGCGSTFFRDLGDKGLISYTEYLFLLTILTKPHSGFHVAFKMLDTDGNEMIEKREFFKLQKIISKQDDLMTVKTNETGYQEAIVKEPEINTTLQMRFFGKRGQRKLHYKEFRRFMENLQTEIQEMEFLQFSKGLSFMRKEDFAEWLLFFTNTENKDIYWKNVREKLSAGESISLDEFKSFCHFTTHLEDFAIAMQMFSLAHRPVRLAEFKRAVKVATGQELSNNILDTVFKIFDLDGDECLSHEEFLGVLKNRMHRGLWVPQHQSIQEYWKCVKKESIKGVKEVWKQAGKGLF
UniProt Q9BRT3, sequence (Q9BRT3 whole entry, looked up): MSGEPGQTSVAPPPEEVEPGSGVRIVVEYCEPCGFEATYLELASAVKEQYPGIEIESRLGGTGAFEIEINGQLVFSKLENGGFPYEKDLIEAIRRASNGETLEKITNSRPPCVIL
UniProt Q9NQX7, sequence (Q9NQX7 whole entry, looked up): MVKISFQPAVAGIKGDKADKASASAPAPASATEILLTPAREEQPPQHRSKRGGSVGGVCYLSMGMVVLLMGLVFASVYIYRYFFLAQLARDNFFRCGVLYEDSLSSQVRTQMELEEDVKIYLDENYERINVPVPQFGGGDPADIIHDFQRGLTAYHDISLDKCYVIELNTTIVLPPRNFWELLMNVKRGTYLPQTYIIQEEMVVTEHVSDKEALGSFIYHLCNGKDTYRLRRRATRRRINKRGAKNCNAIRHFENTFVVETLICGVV
UniProt Q9Y2U8, sequence (Q9Y2U8 whole entry, looked up): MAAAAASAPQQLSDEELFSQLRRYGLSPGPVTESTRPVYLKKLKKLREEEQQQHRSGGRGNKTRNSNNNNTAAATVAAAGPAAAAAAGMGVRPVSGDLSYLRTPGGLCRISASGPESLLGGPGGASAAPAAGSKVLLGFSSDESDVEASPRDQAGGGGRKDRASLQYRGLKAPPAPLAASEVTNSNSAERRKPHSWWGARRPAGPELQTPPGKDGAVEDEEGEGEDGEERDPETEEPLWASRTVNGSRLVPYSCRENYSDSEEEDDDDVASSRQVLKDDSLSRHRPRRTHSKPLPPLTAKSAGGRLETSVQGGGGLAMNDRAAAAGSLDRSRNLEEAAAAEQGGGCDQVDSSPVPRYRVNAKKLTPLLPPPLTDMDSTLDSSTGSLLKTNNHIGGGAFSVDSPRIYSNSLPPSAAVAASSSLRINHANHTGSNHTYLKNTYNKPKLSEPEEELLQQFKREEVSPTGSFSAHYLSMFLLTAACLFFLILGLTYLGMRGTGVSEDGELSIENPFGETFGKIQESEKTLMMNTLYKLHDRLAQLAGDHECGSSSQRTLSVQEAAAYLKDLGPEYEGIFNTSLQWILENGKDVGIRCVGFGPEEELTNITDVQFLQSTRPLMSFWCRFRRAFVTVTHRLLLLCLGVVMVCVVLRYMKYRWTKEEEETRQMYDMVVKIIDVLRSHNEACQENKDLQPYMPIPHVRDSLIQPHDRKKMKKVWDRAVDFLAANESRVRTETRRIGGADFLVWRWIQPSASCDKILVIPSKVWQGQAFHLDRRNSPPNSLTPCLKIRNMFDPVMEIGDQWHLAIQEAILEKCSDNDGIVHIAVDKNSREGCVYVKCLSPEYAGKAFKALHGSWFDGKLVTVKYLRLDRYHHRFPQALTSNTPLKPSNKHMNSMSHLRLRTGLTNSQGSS
UniProt P46734, sequence (P46734 whole entry, looked up): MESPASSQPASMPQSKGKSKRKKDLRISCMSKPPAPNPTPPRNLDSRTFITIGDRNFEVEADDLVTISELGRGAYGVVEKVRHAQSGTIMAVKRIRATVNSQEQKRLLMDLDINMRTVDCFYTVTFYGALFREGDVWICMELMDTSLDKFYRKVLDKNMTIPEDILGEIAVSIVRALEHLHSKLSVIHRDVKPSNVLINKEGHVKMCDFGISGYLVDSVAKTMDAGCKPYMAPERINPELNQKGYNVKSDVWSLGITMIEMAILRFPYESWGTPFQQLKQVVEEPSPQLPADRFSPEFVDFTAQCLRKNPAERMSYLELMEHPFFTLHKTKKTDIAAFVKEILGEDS
UniProt Q96A72, sequence (Q96A72 whole entry, looked up): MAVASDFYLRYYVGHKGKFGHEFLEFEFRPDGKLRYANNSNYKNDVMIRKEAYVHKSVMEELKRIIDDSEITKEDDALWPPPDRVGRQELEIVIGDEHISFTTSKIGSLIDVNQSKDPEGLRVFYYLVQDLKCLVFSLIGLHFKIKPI

| Target | log2 fold change (bafetinib) | log2 fold change [1] | log2 fold change (nilotinib) | log2 fold change [2] | log2 fold change (dasatinib) | log2 fold change [3] | log2 fold change [4] | log2 fold change [5] | log2 fold change (tipifarnib) | log2 fold change (mubritinib) |
| --- | --- | --- | --- | --- | --- | --- | --- | --- | --- | --- |
| MARCKS (UniProt P29966) | -0.102 | -0.133 | 0.053 | -0.003 | 0.022 | -0.007 | 0.033 | 0.034 | -0.002 | -0.017 |
| ITM2C (UniProt Q9NQX7) | -0.064 | -0.127 | 0.099 | -0.018 | 0.024 | 0.127 | 0.09 | 0.038 | 0.039 | – |
| MAP2K3 isoform 3 (UniProt P46734) | -0.071 | 0.096 | -0.019 | 0.021 | -0.04 | -0.049 | 0.005 | -0.083 | 0.08 | -0.145 |
| LNPEP (UniProt Q9UIQ6) | -0.056 | -0.007 | 0.017 | 0.026 | 0.033 | -0.024 | 0.014 | -0.007 | 0.008 | 0.035 |
| LEMD3 (UniProt Q9Y2U8) | -0.171 | -0.114 | -0.127 | -0.026 | -0.106 | 0.037 | 0.163 | 0.049 | -0.008 | 0.001 |
| MIEN1 (UniProt Q9BRT3) | 0.023 | -0.013 | -0.029 | -0.037 | -0.041 | -0.08 | 0.08 | 0.139 | 0.083 | 0.018 |
| MAP1LC3B2 (UniProt A6NCE7) | -0.044 | -0.029 | -0.006 | -0.023 | -0.024 | 0.072 | 0.019 | -0.011 | 0.007 | 0.018 |
| MAGOHB (UniProt Q96A72) | -0.015 | -0.007 | -0.019 | -0.042 | 0.007 | 0.138 | -0.017 | 0.024 | 0 | 0.04 |
| INPP5B (UniProt P32019) | 0.103 | -0.059 | -0.077 | 0.001 | -0.111 | 0.014 | -0.005 | -0.032 | 0.072 | 0.018 |
| MAGEA9 (UniProt P43362) | 0.03 | -0.02 | 0.021 | -0.006 | 0.074 | -0.034 | 0.065 | -0.024 | -0.008 | -0.048 |
| MEPCE (UniProt Q7L2J0) | -0.12 | 0.065 | 0 | -0.337 (active) | -0.116 | -0.123 | 0.023 | 0.061 | 0.029 | -0.018 |
| LRBA (UniProt P50851) | -0.047 | 0.053 | -0.067 | -0.022 | -0.061 | 0.014 | 0.047 | 0.002 | -0.06 | 0.024 |
| MAIP1 (UniProt Q8WWC4) | -0.147 | 0.005 | 0.027 | 0.007 | -0.021 | -0.004 | 0.031 | 0.028 | -0.047 | -0.006 |
| IMMT isoform 4 (UniProt Q16891) | -0.119 | 0.018 | -0.038 | 0.004 | -0.019 | 0.003 | 0.015 | 0.018 | -0.03 | 0.012 |
| MICU2 (UniProt Q8IYU8) | -0.142 | 0.092 | -0.052 | -0.067 | -0.102 | -0.001 | -0.022 | -0.05 | 0.022 | -0.155 |
